Screening data as filed in PubChem BioAssay.
Rows were chosen to be rich in hits. Some 1.5% of all compounds tested hit in one or more screens of this group.
TCR activator – T cell receptor activation; AID 504894; primary human leukocytes, anti-CD3, IL-2 HTRF, 48 h; Potency, µM (top dose mostly 9.22 µM), for the others: at the highest dose activation of IL-2 secretion, actives largely listed as activators; 330,000 tested, under 10 active; also: % of control where 0% means no effect
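IL-2 release read by HTRF sandwich (Eu cryptate donor, d2 acceptor, 665 nm emission) after 48 hr exposure of primary human leukocytes to compound together with anti-CD3 beads in the absence of co-stimulatory signals.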
BRCA1 expr act – increases BRCA1 expression | Potency, µM (top dose mostly 46.1 µM), for inactives: at the highest dose activation, usual class: activators | actives 1.1% (n = 380,000) | MCF7-BRCA1-FFLuc reporter, luminescence, 48 h; response scale: scaled: vehicle 0%, 10 µM genistein 100% | AID 624202; also: potency is read from the fitted curve at half-maximal effect; nearly all actives have a fitted effect of over 80% in size
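Reporter cells (MCF7, BRCA1 promoter-firefly luciferase) received library compounds across a concentration series for 48 h. End-point luminescence was measured and concentration-effect curves derived after normalization.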
Akt phos inh – inhibitors of Akt phosphorylation; actives 0.32% (n = 360,000); AID 651550; Neuro2A IGF-stimulated pAkt S473 HTRF, 20 min; active compounds read low; activity change, % for hits at 50 µM; in the data active = activity change below about -80%; inconclusive = mostly about -51% to -80%; also: % is scaled to controls: 0 for no effect and ±100 for the full control effect
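Neuro2A cells (4,500/well, DMEM with 0.5% FBS) were treated with compound at a single 50 µM final concentration, stimulated with 6 nM IGF for 20 min at 37 °C, and lysed. Phospho-Akt Ser473 was read by HTRF as 665/615 ratio ×10^4.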
PINK1 expr mod – PINK1 expression modulation | PINK1 immunofluorescence, high-content cytometry, 24 h | Potency, µM (doses to about 76.6 µM), for the others: at the highest dose activation (PINK1 increase), hits mostly activators | actives 0.2% (n = 410,000); active = well fitted activation curve with a large enough effect; inconclusive = small, poorly fitted or top-dose-only effect; cell line not stated here; also: potency is read from the fitted curve at half-maximal effect; % of control where 0% means no effect; nearly all actives have a fitted effect of over 65% in size
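Fluorescence from anti-PINK1 antibody, together with nuclear and cell stains, was scanned on a laser-scanning cytometer. Before staining, stable-line cells were incubated 24 hours with compounds at 5 concentrations; primary antibody 12 h at 10 degrees C.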
The depositor's hits bear a star; i = inactive; ? = inconclusive; · = not tested or not shown; [ ] = dose if it differs, or a comment. Unless noted, calls follow the shape of the dose curve; as a rule, active = well fitted curve in the direction sought with a large enough effect; inconclusive = small, poorly fitted or top-dose-only effect, or another doubt; inactive = no such curve, though single readings can be large; an effect the other way counts as inactive or inconclusive.

SMILES | TCR activator | BRCA1 expr act | Akt phos inh | PINK1 expr mod
Cc1oc2cc3c(C(=O)N4CCCCC4)c(C)oc3cc2c1C(=O)N1CCCCC1 | -13.1% | 3.16µM* | i | 1.9%[38.3 µM]
c1coc(-c2ccccc2CN2CCOc3ccc(CN4CCOCC4)cc3C2)c1 | · | · | · | 0.9%
O=C(Nc1nncs1)C1c2ccccc2Oc2ccccc21 | -0.5% | 1.4% | -102.3%* | -3.8%[38.3 µM]
Cc1ccc(OCC(=O)Nc2ccc3c(c2)OCO3)c(C)c1 | -1.2% | 0.0% | i | 4.3%
Cc1ccc(C)c(NC(=O)c2ccc3c(=O)n4c(nc3c2)CCC4)c1 | -1.9% | 4.47µM* | i | -0.3%
COc1ccc(C(=O)Nc2ccccc2C(=O)Nc2cc(C)ccn2)cc1 | · | 2.24µM* | i | 0.0%
COc1ccc2c(c1)-c1nc(-n3ncc(C(=O)N(C)CCO)c3C3CC3)ncc1CC2 | · | · | · | 0.0%
COc1ccccc1-c1ccnc(-n2ncc(C(=O)N3CCCCC3c3cccnc3)c2C)n1 (centres undefined) | · | · | · | -1.1%
Cc1[nH]n(-c2cccc(Cl)c2)c(=O)c1C=NCC(C)C | 3.4% | 10µM* | i | 3.6%
COC(=O)[C@@H]1CCCN1C(=O)c1cnn(-c2nccc(-c3cc(C)sc3C)n2)c1C1CC1 | · | · | · | -0.6%
COC(=O)c1[nH]c(C)c(/C(O)=C2\C(=O)C(=O)N(CCN3CCOCC3)C2c2cccs2)c1C (centres undefined) | -2.9% | -27.3% | -96.2%* | -1.9%
O=C(CSc1nnc2ccccn12)Nc1ccc2c(c1)OCO2 | -4.6% | 3.8% | i | -1.5%
CC(C)COCC(O)CCC(=O)NNC(=S)Nc1ccccc1 (centres undefined) | -5.4%[46.1 µM] | 17.4% | i | 1.3%
COc1cc(/C=N/N=C2/NC(=O)C(CC(=O)O)S2)ccc1OCc1ccc(Cl)cc1 (centres undefined) | 4.4%[46.1 µM] | 3.98µM* | i | 3.3%
CCN(CC)C(=O)c1sc2nc(-c3ccc(OC)cc3)cn2c1C | -2.5% | 2.82µM* | i | 0.2%
O=C1OC(C(=O)Nc2ccccc2)Cc2ccccc21 (centres undefined) | 1.6% | 21.1% | i | 4.8%
CC1(C)CC(=O)c2sc(NC(=O)CN3CCCCC3)nc2C1 | -6.0% | -14.5% | · | -0.9%
Cc1ncc2c(c1CNC(=O)c1cncs1)CCN(C(=O)c1cccc(-c3cccc(F)c3)c1)C2 | · | · | · | 0.2%
COc1ccc(C(=O)Nc2ccccc2C(=O)Nc2cccc(C)n2)cc1 | 2.4% | 57.6% | i | 9.1%
CC(C)C(NC(=O)c1ccoc1)c1nnc2n1CCN(Cc1ccc3c(c1)Cc1ccccc1-3)CC2 (centres undefined) | · | · | · | -0.4%
COc1cc(S(=O)(=O)NC2CCCCC2)ccc1Cl | 2.8%[46.1 µM] | -25.8% | -118.8%* | 5.4%
N#CC1=C(N)C(C#N)(C#N)[C@H](c2ccncc2)[C@H]2CN(C(=O)OCc3ccccc3)CC=C12 | -1.2%[46.1 µM] | 14.5% | i | 2.9%[38.3 µM]
Cc1ccc(/C(N)=N/OC(=O)c2cccs2)cc1 | 3.8% | 42.2% | i | -4.4%
COc1cccc(NC(=O)CC(=O)Nc2ccc3nc4n(c(=O)c3c2)CCCCC4)c1 | · | 0.0% | · | 2.1%
Cc1ccc(NC(=O)CCCC2CCCCC2)c(O)c1 | -3.9% | 12.6µM* | i | 3.2%
SMILES | TCR activator | BRCA1 expr act | Akt phos inh | PINK1 expr mod
O=c1c2ccccc2nc2ccc(NCc3cccs3)nn12 | 4.7% | 11.2µM* | i | 0.6%
Cc1cccc(NC(=O)c2ccccc2O)c1C | 0.1% | ? | i | ·
Cc1ccc(NC(=O)CC(=O)c2ccccc2)cc1C | 5.7% | 6.31µM* | i | -0.8%
O=C1c2ccccc2NC(c2ccccn2)N1c1ccc(Cl)cc1 (centres undefined) | 0.2% | 11.2µM* | i | -1.8%
COc1ccc(C(CC(=O)c2ccccc2)S(=O)(=O)c2ccc(C)cc2)cc1 (centres undefined) | 2.0% | 10µM* | i | 1.7%[38.3 µM]
CC(C)(C)c1ccc(C(=O)O/N=C(\N)c2ccccc2)cc1 | -3.0% | -73.3% | i | -1.5%
COC(=O)c1ccc(OCC(=O)c2ccccc2)cc1 | -4.6% | 11.2µM* | i | 0.3%
COc1ccc(C(C(=O)NC2CCCC2)N(C(=O)c2snc(-c3ccc(F)cc3)c2N)c2ccccc2)cc1 (centres undefined) | -1.5% | -30.3% | i | 12.6µM*
COc1ccccc1N(CC(=O)NC1CCCC1)C(=O)c1csnn1 | -3.5% | 4.1% | -121.1%* | -0.6%
O=C(NNc1ccccc1[N+](=O)[O-])Nc1ccc(Cl)c(Cl)c1 | 5.3%[46.1 µM] | -73.9% | i | ?
COc1cc(=O)n2c(c1C(=O)NCc1ccco1)CCN(Cc1ccc3nsnc3c1)CC2 | · | · | · | 1.9%
N#Cc1cc(-c2ccc(Cl)cc2)cn(Cc2c(Cl)cccc2Cl)c1=O | · | -32.3% | -95.3%* | ?
CC(C)NC(=O)CSc1nc(-c2ccccc2)cs1 | -0.5% | 10µM* | i | -0.3%
Cn1ccsc1=NC(=O)c1cccc(OC(F)F)c1 | 4.4% | 8.91µM* | i | 2.7%
Cc1ccc2cc(CNC(C)CO)c(N3CCC(O)CC3)nc2c1 (centres undefined) | · | · | · | 0.0%
CCC(=O)n1nc(-c2ccc(Cl)cc2)nc1SC | 9.0%[46.1 µM] | 10µM* | i | 0.0%
O=c1c2[nH]c3ccccc3c2ncn1Cc1ccncc1 | 7.5% | 8.4% | -94.4%* | -0.5%
O=C(CSc1nnc2ccccn12)c1ccc2c(c1)OCCO2 | -1.9% | 7.08µM* | i | -2.2%
O=C(COC(=O)c1ccccc1[N+](=O)[O-])c1ccc2c(c1)OCO2 | 2.7% | ? | i | 1.5%
CCc1nc2ccc(C(=O)NCc3ccc(OC)c(OC)c3)cc2nc1CC | · | · | · | 1.3%
O=C(Nc1cccc(-c2cnc3ccccc3n2)c1)c1ccccc1 | -17.5% | 18.0% | i | 10.9%[38.3 µM]
COc1ccccc1C1CN(Cc2c(C)nc3sccn23)Cc2ccccc2O1 (centres undefined) | · | · | · | 1.5%
CCCOC(=O)c1ccc(OCC(O)CN2CCN(C(=O)c3ccccc3)CC2)cc1 (centres undefined) | -4.9% | -2.9% | -128.0%* | 0.0%
COc1cccc(Nc2nc3ccc(OC)cc3s2)c1 | 4.9% | 4.47µM* | i | 3.1%
O=C(Cc1ccc(F)cc1)Nc1nccs1 | -2.8% | 5.3% | i | 2.6%
SMILES | TCR activator | BRCA1 expr act | Akt phos inh | PINK1 expr mod
CC(C)COC(=S)Nc1ccccc1 | 1.3% | 19.3% | -108.2%* | 1.4%
COc1ccc(C(=O)Cc2cc3cccc(OC)c3oc2=O)cc1 | 7.7% | 15.8µM* | i | 1.9%
Cc1cccc(CCNc2nc3ccccc3n3nnnc23)c1 | -1.9% | 0.7% | -87.4%* | 3.3%
O=C(COC(=O)c1cccc([N+](=O)[O-])c1)c1ccc(OCc2ccccc2)cc1 | -1.4% | 5.01µM* | i | 3.2%
O=C(NCC1Cc2cc(F)cc(-c3cnccn3)c2O1)c1cccc(-c2ccccc2F)c1 (centres undefined) | · | · | · | 1.0%
CCC1(C2CCN(C(=O)c3cc(C)cc(C)c3)CC2)NC(=O)N(CCc2scnc2C)C1=O (centres undefined) | · | · | · | 0.5%
COc1cc(-c2cnc3ccccc3c2)cc2c1OCCN(C(=O)Cn1nccc1C)C2 | · | · | · | -0.2%
CCCCCn1cnc2sc(-c3ccccc3)cc2c1=O | -4.2% | 5.01µM* | i | 2.6%
O=[N+]([O-])c1ccc(COc2ccccc2/C=N/O)cc1 | 2.2%[46.1 µM] | 10µM* | i | 6.4%
Cc1ccc(CNC(=O)C(=O)NCC(c2cccnc2)N2CCN(c3ccccc3F)CC2)cc1 (centres undefined) | · | · | · | -0.1%
CCC1CN(CCNC(=O)c2cn3cc(C)ccc3n2)Cc2cc(OC)ccc2O1 (centres undefined) | · | · | · | 2.6%
COC(=O)[C@@H]1CCCN1Cc1ccc2c(c1)CN(Cc1nccs1)CCO2 | · | · | · | 1.3%
